Assay results: PubChem BioAssay

Target: NADPH oxidase 4 (Homo sapiens) (UniProt Q9NPH5)
Experiment: compounds shifting NOX4 Amplex Red fluorescence – cell-based, HEK293-NOX4, tetracycline-induced, NOX inhibitor project, primary screen (AID 1160)
Conditions: HEK293-NOX4, Amplex Red H2O2 fluorescence, 45 min; higher = more signal, called active from +8 up or from −8 down

Sequence of NADPH oxidase 4 (Homo sapiens) (Q9NPH5 whole entry, looked up): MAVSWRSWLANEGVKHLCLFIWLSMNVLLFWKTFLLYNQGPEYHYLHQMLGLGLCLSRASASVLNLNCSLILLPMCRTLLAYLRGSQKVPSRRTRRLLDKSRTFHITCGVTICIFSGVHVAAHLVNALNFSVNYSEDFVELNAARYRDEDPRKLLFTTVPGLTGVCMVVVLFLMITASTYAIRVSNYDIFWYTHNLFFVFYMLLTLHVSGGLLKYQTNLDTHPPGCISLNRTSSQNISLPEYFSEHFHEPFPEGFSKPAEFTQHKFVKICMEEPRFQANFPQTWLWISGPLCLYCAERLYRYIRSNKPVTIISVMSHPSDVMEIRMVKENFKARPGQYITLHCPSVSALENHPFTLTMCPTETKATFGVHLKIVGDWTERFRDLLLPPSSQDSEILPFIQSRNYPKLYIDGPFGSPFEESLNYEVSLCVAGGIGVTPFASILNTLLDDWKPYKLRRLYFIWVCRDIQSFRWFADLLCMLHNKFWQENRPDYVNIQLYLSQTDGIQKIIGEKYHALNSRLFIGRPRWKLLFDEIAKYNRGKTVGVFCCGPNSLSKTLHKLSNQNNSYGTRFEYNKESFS

z-score, inactive:
C=CCOC(=O)[C@@H]1[C@H]2C(=O)O[C@H](c3ccccc3)[C@H](c3ccccc3)N2[C@H](c2ccc(OCCOC(=O)[C@H]3C[C@H]4C(=O)N5CCC[C@H]5C(=O)N4[C@H]3c3ccc(O)cc3)cc2)[C@@]12C(=O)Nc1ccccc12 0.0128
C[C@@H]1CC[C@H]2C(=O)N3[C@@H](CC[C@@H](C)[C@@H]3c3cccc(N4CCOCC4)c3)C(=O)N2[C@H]1c1cccc(N2CCOCC2)c1 -1.09
COc1ccc(-c2ccccc2[C@@H]2N[C@H](C(=O)O)CC[C@H]2C)cc1 -1.28
CN1CCC(CCCO)=CC1C1CC1 (configuration not stated) -0.0075
C=CCC(OC(C)=O)[C@@H]1[C@@H](N(Cc2cc3ccccc3o2)C(=O)c2ccc(C)cc2)c2cc(OCCCO)ccc2N1C(=O)c1ccc2ccccc2n1 (some centres not stated) 0.589
C[C@H]1COC(=O)[C@H](Cc2ccccc2)NC(=O)[C@@H](C)COC(=O)[C@H](Cc2ccccc2)NC1=O 0.838
CCN1C(C)=C(C(=O)OC)[C@@H](c2ccccc2)N2C(=O)[C@@]3(C(=O)OC)O[C@@]12[C@@H]1C(=O)N(c2ccccc2)C(=O)[C@@H]13 0.267
CCCC/C=C/[C@H]([C@@H](O)Cc1ccccc1)N(CC#Cc1ccccc1)Cc1ccccc1Br 0.426
Cc1ccc(S[C@]2(C(=O)NCCCN(C)C)CC(=O)N(C3CCCCC3)[C@@H]2c2ccc(CO)cc2I)cc1 -1.42
CO[C@@H]1COC(=O)[C@H](C)NC(=O)CC=C[C@@H](C)[C@H](NS(=O)(=O)c2ccc(C)cc2)COC(=O)CC=C[C@@H]1C 0.661
C=CCNC(=O)[C@H]1[C@@H]2C(=O)O[C@@H](c3ccccc3)[C@@H](c3ccccc3)N2[C@@H](c2ccccc2OCCO)[C@]12C(=O)N(C(=O)OCCOC)c1ccc(C#CCC(C(=O)OC)C(=O)OC)cc12 0.0202
CC(=O)NCCCC[C@@H]1NC(=O)[C@@H]2C[C@H](C(=O)NCCCCCCN(C)C)[C@H](c3ccc(O)cc3)N2C1=O -1.45
O=C(NCC(O)CO)[C@]1(Cc2ccccc2)N=C(c2ccc(OCCCO)cc2)O[C@@H]1c1ccccc1 (some centres not stated) 1.68
C[C@H]1NC(=O)[C@@H](C)NC(=O)[C@@]23C(=O)N[C@@H](Cc4ccccc4)C2[C@H](C)[C@@]2(C)O[C@H]2C3/C=C/C/C=C\CNC1=O (some centres not stated) -0.848
CC(C)N1CC=CC23O[C@@H]4/C=C\CCCOC(=O)C4[C@H]2C(=O)N(CCO)[C@@H]3C1=O (some centres not stated) 0.375
C=CC[C@]1(C(=O)O)N=C(c2ccc(OCCCO)cc2)O[C@H]1c1ccccc1 0.388
CC(C)CNC(=O)[C@@]1(C)c2ccccc2C(=O)N(Cc2ccc(OC(F)(F)F)cc2)[C@H]1c1ccc(CO)cc1 0.775
CO[C@H]1COC(=O)[C@H](Cc2ccccc2)NC(=O)CC=C[C@@H](C)[C@H](OC)COC(=O)CC=C[C@@H]1C 0.103
C=C(COC)/C(=C/C[C@@H](OC(=O)c1ccncc1)c1ccc(OCCO)cc1)c1cc(C(=O)OC)ccc1OC 2.24
CSCC[C@@H]1NC(=O)CC=C[C@@H](C)COC(=O)[C@H](CCSC)NC(=O)CC=C[C@@H](C)COC1=O 0.731
O=C1OCC=C[C@H]2OC34C=CCN(Cc5ccccc5)C(=O)[C@H]3N(CCCCCO)C(=O)[C@@H]4[C@@H]12 (some centres not stated) 0.352
Cc1ccc(S[C@]2(C(=O)NCCN3CCOCC3)CC(=O)N(C3Cc4ccccc4C3)[C@@H]2c2ccc(CO)cc2I)cc1 -1.59
COC(=O)C[C@H]1O[C@]2(C(=O)N(C)c3ccccc32)[C@@H](C)[C@@H]1[Si](C)(C)c1ccc(OC)cc1 0.345
CC/C=C/C(=O)N(C[C@@H]1CCCO1)[C@@H]1CC(C(=O)NCCO)=C[C@H](Oc2c(I)cc(CO)cc2OC)[C@H]1O 1.5
C=C[C@H](OC)[C@@H](OC(=O)Nc1ccc(SC)cc1)c1ccc(OC)c(O)c1 -1.35
CN1C2C=C(c3ccc(CO)cc3)C(C3C(=O)N(C(N)=O)C(=O)C32)C1c1cccs1 (configuration not stated) -0.124
C=CCN(C(=O)C1N(c2ccc(CCO)cc2)C(=O)C2C(C(=O)O)C3C=CC21O3)C(C)(C)C (configuration not stated) -1.46
